From PubChem BioAssay AID1850 (Southern Research Specialized Biocontainment Screening …, 2009)
Where “and” joins values, the source holds several entries; their conditions need not be identical. Identical values can stand only once. In all, about 310,000 compounds went through this assay and about 1,000 (0.32%) were called active. Only a sample is shown. Results with a measured potency or affinity are listed apart. Unmarked numbers belong to inactive results. The rule behind the calls is not given here.

Assay: PhoP regulon inhibitors, Salmonella typhi PhoP promoter GFP reporter, confirmatory (AID 1850);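 note: 0% = induced wells with vehicle and 100% = uninduced wells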
Conditions: fluorescence, 4 h, at 50 µM, hits give high values

SMILES	inhibition
O=C(O)c1cc(CN2CCOCC2)oc1-c1ccccc1	2.28%
Cc1ccc(C(=O)C(C)OC(=O)Cn2cnc3c2c(=O)n(C)c(=O)n3C)cc1 (stereo not drawn)	2.25%
COc1cc(CNc2cccc(C(=O)O)c2)cc(Br)c1OCC(=O)NC(C)(C)C	-9.24%
COC(=O)c1cc(CN2CCN(c3ccccc3C)CC2)ccc1O	-3.53%
Cc1ccc(-c2cc(=O)c3ccccc3[nH]2)cc1	10.7%
COc1ccc(Cc2nc3ccccc3n2CC(=O)N/N=C/c2ccc(C)cc2O)cc1OC	-7.1%
C/C(=N\NC(=S)NCc1ccccc1)c1ccc(Cl)s1	9%
Cc1cc(C)n(-c2nncn2/N=C/c2ccccc2F)n1	-6.07%
O=C(Nc1ccccc1C(=O)N1CCOCC1)C1CC(=O)N(C2CCCC2)C1 (stereo not drawn)	-0.19%
COc1ccc([N+](=O)[O-])cc1C(=O)NCCOc1ccc(Cl)cc1	-0.6%
CC(NCC(O)COC1CCC(C(C)(C)C)CC1)c1ccccc1 (stereo not drawn)	0.36%
COc1ccc(C2/C=C\CN(Cc3ccncc3)CC(=O)N2Cc2ccc(F)cc2)cc1 (stereo not drawn)	-5.33%
COc1ccc(Cl)cc1C(=O)NCC(C)C	-5.89%
O=C(CCC(=O)N1CCCCC1)Nc1nnc(C2CCCCC2)s1	8.14%
CCCN1C(=O)/C(=C/c2cc(C)n(C)c2C)SC1=Nc1ccc(OC)cc1	0.64%
CNC(=O)CC1C(=O)N(c2ccc(Cl)cc2)C(=S)N1CCc1ccc(OC)c(OC)c1 (stereo not drawn)	-0.64%
O=C(NC1CCCC1)c1ccc(S(=O)(=O)N2CCOCC2)cc1	-6.82%
CCCCSCc1nc2ccccn2c1Br	0.1%
CCCOc1ccc(C(=O)NC(=S)N2CCN(c3cc4c(cc3F)c(=O)c(C(=O)O)cn4CC)CC2)cc1	15.1%
CCn1cc(C(=O)O)c(=O)c2cnc(N3CCN(C(=S)NC(=O)c4ccc(Br)cc4)CC3)nc21	5.97%
CCn1cc(C(=O)O)c(=O)c2cc(F)c(N3CCN(C(=S)NC(=O)c4ccc(F)c(F)c4)CC3)cc21	1.24%
CCn1cc(C(=O)O)c(=O)c2cc(F)c(N3CCN(S(=O)(=O)c4ccc5c(c4)OCCO5)CC3)cc21	9.21%
CCn1cc(C(=O)O)c(=O)c2cc(F)c(N3CCN(C(=S)NC(=O)c4ccc(F)cc4)CC3)cc21	9.94%
CC(=O)N1CCN(c2cc3c(cc2F)c(=O)c(C(=O)O)cn3C2CC2)CC1	0.5%

SMILES	inhibition
COc1ccc(NC(=O)C2CCCN(S(=O)(=O)c3ccccc3)C2)c(OC)c1 (stereo not drawn)	0.45%
O=C1C2CCCN2C(c2cccnc2)N1c1nccs1 (stereo not drawn)	0.12%
CCOc1cc(C(=O)Nc2nnc(S(=O)(=O)N3CCOCC3)s2)cc(OCC)c1OCC	-12.6%
CCc1ccc(NC(=O)COC(=O)/C(=C/c2ccccc2OC)c2ccccc2)cc1	-5.82%
CCn1c(C)nnc1SCC(=O)Nc1ccc2c(c1)OCCO2	11.2%
Cc1onc(-c2ccccc2)c1C(=O)N1CCC(CO)(Cc2ccccc2)CC1	-9.9%
CCC(=O)Nc1ccc2c(c1)nc(CCN1CCCCC1)n2C	0.58%
Nc1cnn(C2OC(CO)C(O)C2O)c(=O)n1 (stereo not drawn)	2.98%
Nc1ccn([C@@H]2O[C@H](CO)[C@@H](O)C2O)c(=O)n1 (stereo partly drawn)	6.26%
Nc1nc(F)nc2c1ncn2[C@@H]1O[C@H](CO)[C@@H](O)[C@@H]1O	-2.76%
Nc1ccn([C@@H]2O[C@H](CO)[C@@H](O)[C@@H]2O)c(=O)n1	1.39% and -1.71%
Nc1nc(Cl)nc2c1ncn2[C@@H]1O[C@H](CO)[C@@H](O)[C@H]1O	19.8% and 8.46%
NC(=O)c1ncn([C@@H]2O[C@H](CO)[C@@H](O)[C@H]2O)c1O	4.75%
Cc1ccc(Cn2nnnc2CN2CCC(n3nnc4cc(C)ccc43)CC2)cc1	-8.85%
CCOC(=O)c1ccc(CNC(=O)c2n[nH]c(=O)c3ccccc23)o1	-3.19%
O=C(Nc1cccc(-c2nc3ccccc3s2)c1)c1ccc2c(c1)OCO2	-3.82%
COc1ccc(N=C2SCC(c3ccc([N+](=O)[O-])cc3)=NN2CCO)cc1	7.19%
O=C(CN1CCN(S(=O)(=O)c2ccc(Br)cc2)CC1)N/N=C/c1ccco1	-9.02%
O=C(O)COCC(=O)N1CCN(c2cc(C(F)(F)F)nc3ccccc23)CC1	1.72%
CC(=O)NCCC(=O)Nc1nc2c(ccc3ccccc32)s1	9.9%
O=C(N/C(=C/c1ccco1)C(=O)N1CCCCCC1)c1ccccc1	2.51%
O=C1c2ccccc2C(=O)N1CCCc1c[nH]c2ccccc12	-2.4%
O=C(NCc1cccc(C(F)(F)F)c1)C1CCCN(c2cnccn2)C1 (stereo not drawn)	3.94%
Cc1ccc2[nH]c3c(N4CCN(Cc5ccccc5)CC4)ncnc3c2c1	11.1%

SMILES	inhibition
Cc1ccc2c(c1)[nH]c1c(N3CCN(Cc4ccccc4)CC3)ncnc12	6.98%
Cc1ccc(NC(=O)c2ccc3snnc3c2)cc1	-2.31%
COc1ccccc1N1CCN(C(=O)CN2C(=O)c3ccccc3S2(=O)=O)CC1	-8.97%
Cc1cc(Nc2ccccc2O)c2ccccc2n1	6.66%
Cc1cccc(NC(=S)N(C)C)c1C	17.9%
Cc1cccc(Nc2nc3ccccc3s2)c1C	-1.36%
Cc1cc(Nc2ccccc2)nc2cc(O)ccc12	11.4%
O=C(CSC1=NNC(c2ccccn2)S1)Nc1ccc(C(F)(F)F)cc1 (stereo not drawn)	3.27%
Cc1cc(C)c2cc(C(=O)N3CCC(C(=O)c4ccc(F)cc4)CC3)[nH]c2c1	2.06%
O=C1c2ccccc2NC(c2ccccc2O)N1O (stereo not drawn)	-4.51%
O=C(N/N=C\c1ccc(F)cc1)c1ccc(F)cc1	23.4%
N/C(=N\N=C/c1ccc(Br)cc1)N/N=C\c1ccc(Br)cc1	-6.33%
CC(=O)Nc1ccc2c(c1)nc1n2CCSC1	11.9%
Cc1cc(/C=C2\C(=O)NC(=O)N(c3ccc(Cl)cc3)C2=O)c(C)n1-c1cccc(C(=O)O)c1	-15.1%
Cc1ccc(/C=N/NC(=O)c2nnn(-c3nonc3N)c2CN(C)c2ccccc2)s1	0.97%
Oc1ccccc1N=N/C(=N/Nc1ccccc1O)c1ccccc1	-5.08%
C/C(N=Nc1nc2ccccc2s1)=N\Nc1ccccc1O	16.1%
O=C(Cn1nc(C(F)F)cc1C(F)F)NNC(=S)Nc1ccc(F)cc1	-9.87%
O=C(Cn1nc(C(F)F)cc1C(F)F)NNC(=S)Nc1ccc(Cl)cc1	8.04%
COC1(OC)N=C(N)C2(C#N)C(c3ccccc3)NC(C)=CC12C#N (stereo not drawn)	22.3%
CC(Oc1ccc(Br)cc1)C(=O)N(C)CC(=O)Nc1ccc(N2CCOCC2)cc1 (stereo not drawn)	-2.3%
Cc1cc(N/N=C/c2ccccc2)nc(NCc2ccccc2)n1	-6.44%
Cc1cc(N2CCN(c3ccccc3)CC2)nc(NCc2ccccc2)n1	-4.52%
CCCCNc1cc(C)nc(NCc2ccccc2)n1	15.8%

SMILES	inhibition
Cc1cc(Nc2cccc(F)c2)nc(NCc2ccccc2)n1	-0.63%
Cc1cc(Nc2ccccc2)nc(NCc2ccccc2)n1	-0.96%
Cc1cc(N2CCCCC2)nc(NCc2ccccc2)n1	5.84%
Cc1cc(OC2CCCCC2)nc(NCc2ccccc2)n1	-3.41%
Cc1ccc(/C=N/Nc2cc(C)nc(NCc3ccccc3)n2)cc1	8.63%
CCOc1ccc(S(=O)(=O)Nc2ccccc2C(=O)NCc2ccco2)cc1	-4.17%
CCOCCCNC(=O)c1ccc(N(C)S(=O)(=O)c2ccc(OC)cc2)cc1	-7.69%
CCCCCC(O)CCC(=O)NNC1=CC(=O)CC(C)(C)C1 (stereo not drawn)	5.33%
CC(=O)NCCCC(=O)NN1C(=S)N(Cc2ccccc2)C(=O)C1CC(=O)Nc1cccc(C)c1 (stereo not drawn)	-3.38%
COc1ccc(CCNC(=O)c2ccc(OCC(=O)N3CCOCC3)c(OC)c2)cc1OC	2.3%
O=C(NC(=S)Nc1ccc(S(=O)(=O)Nc2nccs2)cc1)c1cccc(F)c1	9.55%
O=C(Nc1cc(Br)c(O)c(Br)c1)c1cccc(NC(=O)c2ccco2)c1	-5.68%
O=C(Nc1cccc(N=Cc2cc(Br)cc(Br)c2O)c1)c1ccco1	18.1%
O=C(Nc1cccnc1)c1ccc(Br)c(S(=O)(=O)N2CCCC2)c1	1.47%
O=C(Nc1nnc(-c2ccccn2)o1)c1ccc(Br)cc1	-1.87%
O=C(Nc1nnc(-c2ccco2)o1)c1ccc(Cl)cc1	0.38%
Cc1cccc(C(=O)Nc2nnc(-c3ccco3)o2)c1	-1.28%
O=C(Nc1nnc(-c2ccccn2)o1)c1cccc(Br)c1	3.24%
Cc1cccc(CC(=O)N2CCC(n3nccc3NC(=O)C3CC3)CC2)c1	-7.5%
O=C(NCc1ccccc1)c1nc(-c2cccs2)no1	-1.19%
CN(Cc1ccon1)C(=O)C1CCC(=O)N(Cc2ccc(Cl)cc2)C1 (stereo not drawn)	-14.1%
